The record followed here is PMC11006913.

Assay in all cases: PBM; 200 nM protein, PBS
Holding throughout (conditions): dsDNA, one strand shown

One experiment has as its target T1, VENTX (Homo sapiens, UniProt O95231 78-163, R121Q).
T1 sequence: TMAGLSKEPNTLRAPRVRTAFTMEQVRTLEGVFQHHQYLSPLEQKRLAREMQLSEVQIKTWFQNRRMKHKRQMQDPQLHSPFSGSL

The target in experiment [1] is HOXA4 (Homo sapiens, UniProt Q00056 201-287, W262R).
Experiment [2] concerns the target HOXA7 (Homo sapiens, UniProt P31268 116-202).
Experiment [3] concerns the target ALX4 (Homo sapiens, UniProt Q9H161 200-286).
Experiment [4] deals with PRRX1 (Homo sapiens, UniProt P54821 80-166, F113S).
Sequence of PRRX1 (Homo sapiens, UniProt P54821 80-166, F113S) (P54821 80-166 F113S): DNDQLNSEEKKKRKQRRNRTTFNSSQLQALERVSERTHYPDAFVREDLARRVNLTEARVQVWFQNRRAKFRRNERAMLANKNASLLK
In experiment [5] the target is HOXB6 (Homo sapiens, UniProt P17509 132-218, K202E).
Sequence of HOXB6 (Homo sapiens, UniProt P17509 132-218, K202E) (P17509 132-218 K202E): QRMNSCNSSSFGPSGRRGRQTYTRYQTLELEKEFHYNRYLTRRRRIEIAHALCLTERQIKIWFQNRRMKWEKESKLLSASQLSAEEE
The target of experiment [6] is ALX4 (Homo sapiens, UniProt Q9H161 200-286, Q225E).
Sequence of ALX4 (Homo sapiens, UniProt Q9H161 200-286, Q225E) (Q9H161 200-286 Q225E): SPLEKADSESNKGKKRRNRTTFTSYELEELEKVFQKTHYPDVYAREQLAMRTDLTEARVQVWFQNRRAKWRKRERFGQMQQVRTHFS
Experiment [7] concerns the target HOXA2 (Homo sapiens, UniProt O43364 129-215, R185T).
The target of experiment [8] is MSX2 (Homo sapiens, UniProt P35548 130-214, R199I).
Sequence of MSX2 (Homo sapiens, UniProt P35548 130-214, R199I) (P35548 130-214 R199I): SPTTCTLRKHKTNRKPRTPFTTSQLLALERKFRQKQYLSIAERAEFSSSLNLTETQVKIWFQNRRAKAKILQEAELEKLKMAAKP
Experiment [9] concerns the target HOXA2 (Homo sapiens, UniProt O43364 129-215, R185K).
Experiment [10] deals with HOXA4 (Homo sapiens, UniProt Q00056 201-287).
Sequence of HOXA4 (Homo sapiens, UniProt Q00056 201-287) (Q00056 201-287): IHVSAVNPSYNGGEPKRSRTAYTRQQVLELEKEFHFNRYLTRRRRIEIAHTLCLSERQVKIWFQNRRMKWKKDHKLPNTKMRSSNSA
Experiment [11] addresses MSX2 (Homo sapiens, UniProt P35548 130-214).
The target in experiment [12] is MSX2 (Homo sapiens, UniProt P35548 130-214, F161Y).
Sequence of MSX2 (Homo sapiens, UniProt P35548 130-214, F161Y) (P35548 130-214 F161Y): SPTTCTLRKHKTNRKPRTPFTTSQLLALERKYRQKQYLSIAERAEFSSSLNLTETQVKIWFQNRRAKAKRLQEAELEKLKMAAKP
Experiment [13] addresses VAX1 (Homo sapiens, UniProt Q5SQQ9 86-172, T142I).
Experiment [14] deals with HOXA7 (Homo sapiens, UniProt P31268 116-202, W177C).
Sequence of HOXA7 (Homo sapiens, UniProt P31268 116-202, W177C) (P31268 116-202 W177C): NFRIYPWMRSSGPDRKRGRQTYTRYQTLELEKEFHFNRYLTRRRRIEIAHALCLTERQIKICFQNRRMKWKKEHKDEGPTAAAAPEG
The target of a further experiment is ALX1 (Homo sapiens, UniProt Q15699 118-204).
Sequence of ALX1 (Q15699 118-204): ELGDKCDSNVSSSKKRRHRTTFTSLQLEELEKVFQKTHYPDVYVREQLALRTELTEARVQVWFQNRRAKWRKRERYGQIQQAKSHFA
Experiment [15] concerns the target HOXA4 (Homo sapiens, UniProt Q00056 201-287, W262F).
For experiment [16], the target named is PRRX1 (Homo sapiens, UniProt P54821 80-166).
Sequence of PRRX1 (Homo sapiens, UniProt P54821 80-166) (P54821 80-166): as the sequence (P54821 80-166 F113S) above, with S34F counted along it
In experiment [17] the target is VAX1 (Homo sapiens, UniProt Q5SQQ9 86-172, K157R).
Sequence of VAX1 (Homo sapiens, UniProt Q5SQQ9 86-172, K157R) (Q5SQQ9 86-172 K157R): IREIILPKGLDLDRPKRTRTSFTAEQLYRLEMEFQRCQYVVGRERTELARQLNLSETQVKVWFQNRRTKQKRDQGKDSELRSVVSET
Experiment [18] has as its target HOXB6 (Homo sapiens, UniProt P17509 132-218).

Sequence of HOXB6 (Homo sapiens, UniProt P17509 132-218) (P17509 132-218): as the sequence (P17509 132-218 K202E) above, with E71K counted along it
Sequence of MSX2 (Homo sapiens, UniProt P35548 130-214) (P35548 130-214): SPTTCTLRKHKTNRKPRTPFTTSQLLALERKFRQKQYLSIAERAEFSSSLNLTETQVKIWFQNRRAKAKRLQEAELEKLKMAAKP
Sequence of HOXA7 (Homo sapiens, UniProt P31268 116-202) (P31268 116-202): as the sequence (P31268 116-202 W177C) above, with C62W counted along it
Sequence of ALX4 (Homo sapiens, UniProt Q9H161 200-286) (Q9H161 200-286): as the sequence (Q9H161 200-286 Q225E) above, with E26Q counted along it
Sequence of HOXA4 (Homo sapiens, UniProt Q00056 201-287, W262F) (Q00056 201-287 W262F): as the sequence (Q00056 201-287) above, with W62F counted along it
Sequence of HOXA2 (Homo sapiens, UniProt O43364 129-215, R185T) (O43364 129-215 R185T): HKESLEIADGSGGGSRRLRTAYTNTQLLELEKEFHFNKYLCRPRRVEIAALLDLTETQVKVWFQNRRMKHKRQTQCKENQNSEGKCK
Sequence of VAX1 (Homo sapiens, UniProt Q5SQQ9 86-172, T142I) (Q5SQQ9 86-172 T142I): as the sequence (Q5SQQ9 86-172 K157R) above, with T57I, R72K counted along it
Sequence of HOXA2 (Homo sapiens, UniProt O43364 129-215, R185K) (O43364 129-215 R185K): as the sequence (O43364 129-215 R185T) above, with T57K counted along it
Sequence of HOXA4 (Homo sapiens, UniProt Q00056 201-287, W262R) (Q00056 201-287 W262R): as the sequence (Q00056 201-287) above, with W62R counted along it

Turning to GCAATTAA, the binding signal in the experiment with VENTX was 12.2 upbm affinity estimate (log intensity, higher = more binding, comparable within an allelic series); with HOXA4 [1], 10.6 upbm affinity estimate (log intensity, higher = more binding, comparable within an allelic series); with HOXA7 [2], 12.3 upbm affinity estimate (log intensity, higher = more binding, comparable within an allelic series); with ALX4 [3], 13.8 upbm affinity estimate (log intensity, higher = more binding, comparable within an allelic series); with PRRX1 [4], 11.1 upbm affinity estimate (log intensity, higher = more binding, comparable within an allelic series); in the experiment with HOXB6 [5] it was 10.1 upbm affinity estimate (log intensity, higher = more binding, comparable within an allelic series). The binding signal with ALX4 [6] was 13.3 upbm affinity estimate (log intensity, higher = more binding, comparable within an allelic series); with HOXA2 [7], 13.2 upbm affinity estimate (log intensity, higher = more binding, comparable within an allelic series); in the experiment with MSX2 [8], 13.2 upbm affinity estimate (log intensity, higher = more binding, comparable within an allelic series); with HOXA2 [9], 13.4 upbm affinity estimate (log intensity, higher = more binding, comparable within an allelic series); with HOXA4 [10], 13.9 upbm affinity estimate (log intensity, higher = more binding, comparable within an allelic series); in the experiment with MSX2 [11], 14.1 upbm affinity estimate (log intensity, higher = more binding, comparable within an allelic series). Besides, the binding signal with MSX2 [12] was 13.7 upbm affinity estimate (log intensity, higher = more binding, comparable within an allelic series); with VAX1 [13], 13.2 upbm affinity estimate (log intensity, higher = more binding, comparable within an allelic series); with HOXA7 [14], 8.72 upbm affinity estimate (log intensity, higher = more binding, comparable within an allelic series); in the experiment with ALX1, 12.2 upbm affinity estimate (log intensity, higher = more binding, comparable within an allelic series); in the experiment with HOXA4 [15], 11.8 upbm affinity estimate (log intensity, higher = more binding, comparable within an allelic series); with PRRX1 [16] it was 13.2 upbm affinity estimate (log intensity, higher = more binding, comparable within an allelic series). The binding signal was 12.9 upbm affinity estimate (log intensity, higher = more binding, comparable within an allelic series) with VAX1 [17] and 12.7 upbm affinity estimate (log intensity, higher = more binding, comparable within an allelic series) with HOXB6 [18].

As for GTAATTAA, the binding signal with VENTX was 12.4 upbm affinity estimate (log intensity, higher = more binding, comparable within an allelic series); with HOXA4 [1] it was 10.9 upbm affinity estimate (log intensity, higher = more binding, comparable within an allelic series); in the experiment with HOXA7 [2], 12.5 upbm affinity estimate (log intensity, higher = more binding, comparable within an allelic series); with ALX4 [3] it was 14.4 upbm affinity estimate (log intensity, higher = more binding, comparable within an allelic series); in the experiment with PRRX1 [4], 11.8 upbm affinity estimate (log intensity, higher = more binding, comparable within an allelic series); with HOXB6 [5], 10.3 upbm affinity estimate (log intensity, higher = more binding, comparable within an allelic series). The binding signal was 14 upbm affinity estimate (log intensity, higher = more binding, comparable within an allelic series) in the experiment with ALX4 [6]; 13.9 upbm affinity estimate (log intensity, higher = more binding, comparable within an allelic series) in the experiment with HOXA2 [7]; 13.2 upbm affinity estimate (log intensity, higher = more binding, comparable within an allelic series) in the experiment with MSX2 [8]; 13.9 upbm affinity estimate (log intensity, higher = more binding, comparable within an allelic series) with HOXA2 [9]; 14.3 upbm affinity estimate (log intensity, higher = more binding, comparable within an allelic series) in the experiment with HOXA4 [10]; 14.1 upbm affinity estimate (log intensity, higher = more binding, comparable within an allelic series) with MSX2 [11]. Besides, the binding signal with MSX2 [12] is 13.7 upbm affinity estimate (log intensity, higher = more binding, comparable within an allelic series); in the experiment with VAX1 [13] it was 13.9 upbm affinity estimate (log intensity, higher = more binding, comparable within an allelic series); with HOXA7 [14], 9.01 upbm affinity estimate (log intensity, higher = more binding, comparable within an allelic series); in the experiment with ALX1, 12.9 upbm affinity estimate (log intensity, higher = more binding, comparable within an allelic series); with HOXA4 [15] it was 12.9 upbm affinity estimate (log intensity, higher = more binding, comparable within an allelic series); in the experiment with PRRX1 [16], 13.6 upbm affinity estimate (log intensity, higher = more binding, comparable within an allelic series). The binding signal with VAX1 [17] was 13.9 upbm affinity estimate (log intensity, higher = more binding, comparable within an allelic series); with HOXB6 [18], 12.9 upbm affinity estimate (log intensity, higher = more binding, comparable within an allelic series).

Consider AATTAATG, for which the binding signal in the experiment with VENTX is 12 upbm affinity estimate (log intensity, higher = more binding, comparable within an allelic series); with HOXA4 [1], 10.6 upbm affinity estimate (log intensity, higher = more binding, comparable within an allelic series); with HOXA7 [2], 11.9 upbm affinity estimate (log intensity, higher = more binding, comparable within an allelic series); with ALX4 [3], 14 upbm affinity estimate (log intensity, higher = more binding, comparable within an allelic series); with PRRX1 [4] it was 11.3 upbm affinity estimate (log intensity, higher = more binding, comparable within an allelic series); with HOXB6 [5], 10.1 upbm affinity estimate (log intensity, higher = more binding, comparable within an allelic series). Besides, the binding signal was 13.4 upbm affinity estimate (log intensity, higher = more binding, comparable within an allelic series) with ALX4 [6]; 13 upbm affinity estimate (log intensity, higher = more binding, comparable within an allelic series) with HOXA2 [7]; 12.5 upbm affinity estimate (log intensity, higher = more binding, comparable within an allelic series) with MSX2 [8]; 13.5 upbm affinity estimate (log intensity, higher = more binding, comparable within an allelic series) with HOXA2 [9]; 14.1 upbm affinity estimate (log intensity, higher = more binding, comparable within an allelic series) with HOXA4 [10]; 13.5 upbm affinity estimate (log intensity, higher = more binding, comparable within an allelic series) with MSX2 [11]. Further, the binding signal is 13.2 upbm affinity estimate (log intensity, higher = more binding, comparable within an allelic series) in the experiment with MSX2 [12]; 12.9 upbm affinity estimate (log intensity, higher = more binding, comparable within an allelic series) with VAX1 [13]; 8.87 upbm affinity estimate (log intensity, higher = more binding, comparable within an allelic series) with HOXA7 [14]; 12.5 upbm affinity estimate (log intensity, higher = more binding, comparable within an allelic series) in the experiment with ALX1; 11.9 upbm affinity estimate (log intensity, higher = more binding, comparable within an allelic series) with HOXA4 [15]; 13.4 upbm affinity estimate (log intensity, higher = more binding, comparable within an allelic series) in the experiment with PRRX1 [16]. Further, the binding signal in the experiment with VAX1 [17] was 12.8 upbm affinity estimate (log intensity, higher = more binding, comparable within an allelic series); with HOXB6 [18] it was 12.2 upbm affinity estimate (log intensity, higher = more binding, comparable within an allelic series).

For AATTAATA, the binding signal was 11.9 upbm affinity estimate (log intensity, higher = more binding, comparable within an allelic series) with VENTX; 10.8 upbm affinity estimate (log intensity, higher = more binding, comparable within an allelic series) with HOXA4 [1]; 11.7 upbm affinity estimate (log intensity, higher = more binding, comparable within an allelic series) in the experiment with HOXA7 [2]; 14 upbm affinity estimate (log intensity, higher = more binding, comparable within an allelic series) with ALX4 [3]; 11.4 upbm affinity estimate (log intensity, higher = more binding, comparable within an allelic series) with PRRX1 [4]; 10.2 upbm affinity estimate (log intensity, higher = more binding, comparable within an allelic series) with HOXB6 [5]. Also, the binding signal is 13.4 upbm affinity estimate (log intensity, higher = more binding, comparable within an allelic series) with ALX4 [6]; 12.6 upbm affinity estimate (log intensity, higher = more binding, comparable within an allelic series) with HOXA2 [7]; 12.5 upbm affinity estimate (log intensity, higher = more binding, comparable within an allelic series) with MSX2 [8]; 13.1 upbm affinity estimate (log intensity, higher = more binding, comparable within an allelic series) with HOXA2 [9]; 13.8 upbm affinity estimate (log intensity, higher = more binding, comparable within an allelic series) with HOXA4 [10]; 13.5 upbm affinity estimate (log intensity, higher = more binding, comparable within an allelic series) with MSX2 [11]. In addition, the binding signal in the experiment with MSX2 [12] was 13.2 upbm affinity estimate (log intensity, higher = more binding, comparable within an allelic series); with VAX1 [13], 12.8 upbm affinity estimate (log intensity, higher = more binding, comparable within an allelic series); with HOXA7 [14], 8.99 upbm affinity estimate (log intensity, higher = more binding, comparable within an allelic series); with ALX1 it was 12.3 upbm affinity estimate (log intensity, higher = more binding, comparable within an allelic series); with HOXA4 [15], 11.8 upbm affinity estimate (log intensity, higher = more binding, comparable within an allelic series); in the experiment with PRRX1 [16], 13.4 upbm affinity estimate (log intensity, higher = more binding, comparable within an allelic series). Besides, the binding signal in the experiment with VAX1 [17] was 12.5 upbm affinity estimate (log intensity, higher = more binding, comparable within an allelic series); with HOXB6 [18], 12.1 upbm affinity estimate (log intensity, higher = more binding, comparable within an allelic series).
